Measured values from PubChem BioAssay (NCI).
The panel holds about 79,000 compounds, 15% with a hit somewhere; the sample as a whole holds those more often. The source made the active and inactive calls. Rule as the data show it: active = growth inhibition above about 70%; inactive = the rest.

Key:
[1] = NCI Yeast Anticancer Drug Screen. Data for the rad52 strain (AID 147);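 also: 0% = growth of vehicle-treated control cultures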; conditions: S. cerevisiae rad52 mutant growth inhibition, active compounds read high
Outline: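 DNA repair-defective yeast; compound exposure; growth scored against vehicle controls.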

[2] = NCI Yeast Anticancer Drug Screen. Data for the wt1 strain (AID 149);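 also: 0% = growth of vehicle-treated wt1 cultures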; conditions: S. cerevisiae wt1 strain (SPY 50644) growth inhibition, active compounds read high
Outline: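 Vehicle-normalised growth inhibition; strain wt1; compound exposure.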

[3] = NCI Yeast Anticancer Drug Screen. Data for the rad50EPP+ strain (AID 151);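 also: 0% = growth of vehicle-treated control cultures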; conditions: S. cerevisiae rad50 mutant strain, active compounds read high
Outline: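 rad50EPP+ yeast treated with test compounds. Readout: growth vs vehicle control.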

[4] = NCI Yeast Anticancer Drug Screen. Data for the mgt1 strain (AID 153); conditions: S. cerevisiae mgt1 mutant growth inhibition, active compounds read high
Outline: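 Growth inhibition relative to vehicle controls was scored for the mgt1 yeast strain after compound exposure.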

[5] = NCI Yeast Anticancer Drug Screen. Data for the rad50 strain (AID 155);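 also: 0% = growth of vehicle-only cultures of the same strain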; conditions: S. cerevisiae rad50 strain growth inhibition, active compounds read high
Outline: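 A DNA repair-deficient yeast mutant serves as the test organism; compound-induced growth inhibition is calculated against vehicle-treated cells.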

[6] = NCI Yeast Anticancer Drug Screen. Data for the mec2-1 strain (AID 157); conditions: S. cerevisiae mec2-1 strain, active compounds read high
Outline: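 Growth inhibition is read against vehicle-treated controls after compound exposure of the mec2-1 yeast strain, which is defective in DNA damage repair or cell cycle control.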

[7] = NCI Yeast Anticancer Drug Screen. Data for the rad14 strain (AID 159);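 also: 0% = growth of vehicle-treated control cultures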; conditions: S. cerevisiae rad14 strain growth inhibition, active compounds read high
Outline: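 Vehicle-treated cultures served as the baseline for growth inhibition of a DNA repair-mutant yeast strain exposed to each compound.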

[8] = NCI Yeast Anticancer Drug Screen. Data for the sgs1 mgt1 strain (AID 161);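 also: 0% = growth of cultures given vehicle only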; conditions: S. cerevisiae sgs1 mgt1 strain, active compounds read high
Outline: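 Compounds are added to genetically altered yeast, and growth is compared with cultures given vehicle alone to give percent inhibition.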

[9] = NCI Yeast Anticancer Drug Screen. Data for the CLN2oe strain (AID 163);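 also: 0% = growth of vehicle-only control cultures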; conditions: S. cerevisiae CLN2oe strain, active compounds read high
Outline: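 Compound-treated yeast; growth vs vehicle ctrl = % inhibition. Genetically altered strain (cell-cycle control).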

[10] = NCI Yeast Anticancer Drug Screen. Data for the cln2 rad14 strain (AID 165);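 also: 0% = growth equal to vehicle treated cultures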; conditions: S. cerevisiae cln2 rad14 strain, active compounds read high
Outline: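 Growth inhibition, relative to vehicle-treated controls, is the read-out. The test organism is a yeast strain with defined genetic alterations, cln2 rad14.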

[11] = NCI Yeast Anticancer Drug Screen. Data for the bub3 strain (AID 167); conditions: S. cerevisiae bub3 mutant strain, active compounds read high
Outline: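 Inhibition values come from growth of compound-treated mutant yeast normalised to vehicle-treated controls.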

[12] = NCI Yeast Anticancer Drug Screen. Data for the wt2 strain (AID 169);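 also: 0% = growth of vehicle-treated yeast cultures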; conditions: S. cerevisiae wt2 strain growth inhibition, active compounds read high
Outline: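 Compound exposure of yeast; growth compared with vehicle controls; inhibition reported.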

[13] = NCI Yeast Anticancer Drug Screen. Data for the sgs1 strain (AID 173);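 also: 0% = growth of vehicle-only control cultures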; conditions: S. cerevisiae sgs1 mutant, active compounds read high
Outline: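 Compounds applied to genetically altered yeast; growth compared with vehicle-treated cultures to give % inhibition.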

[14] = NCI Yeast Anticancer Drug Screen. Data for the mlh1 rad18 strain (AID 175); conditions: S. cerevisiae mlh1 rad18 strain growth inhibition, active compounds read high
Outline: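 Cells of a genetically altered yeast strain, deficient in DNA damage repair, were treated with compound. Their growth was then compared with that of vehicle-treated cultures to give inhibition.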

[15] = NCI Yeast Anticancer Drug Screen. Data for the rad18 strain (AID 177); conditions: S. cerevisiae rad18 mutant growth inhibition, active compounds read high
Outline: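 Compounds are applied to a repair-deficient yeast strain, and growth is compared with that of vehicle-treated cultures to give percent inhibition.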

[16] = NCI Yeast Anticancer Drug Screen. Data for the mlh1 strain (AID 171);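 also: 0% = growth of vehicle-treated control cultures of the same strain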; conditions: S. cerevisiae mlh1 strain growth inhibition, active compounds read high
Outline: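 Compounds are applied to a genetically altered yeast strain, and its growth is compared with that of vehicle-treated cultures to give percent inhibition.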

[17] = at 5.0 µM (retest, dose inferred, filed as 0.5)
[18] = at 50.0 µM (retest, dose inferred, filed as 5.0)

Measured: growth inhibition

CN(C)[C@@H]1C(=O)C(C(N)=O)=C(O)[C@@]2(O)C(=O)C3=C(O)c4c(O)cccc4C[C@H]3C[C@@H]12
active: [1]; at 33.0 µM 97% | [1]; at 100.0 µM 98% | [2]; at 33.0 µM 95% | [2]; at 100.0 µM 99% | [4]; at 33.0 µM 97% | [4]; at 100.0 µM 99% | [5]; at 33.0 µM 95% | [5]; [18] 99% | [5]; at 50.0 µM 85.1% | [5]; at 100.0 µM 99% | [6]; [17] 87% | [6]; at 33.0 µM 97% | [6]; [18] 99% | [6]; at 50.0 µM 91% | [6]; at 100.0 µM 99% | [7]; at 33.0 µM 98% | [7]; at 100.0 µM 99% | [8]; [18] 99% | [8]; at 50.0 µM 91% | [9]; at 33.0 µM 98% | [9]; at 100.0 µM 99% | [10]; [18] 99% | [10]; at 50.0 µM 84.7% | [11]; [17] 97% | [11]; at 33.0 µM 97% | [11]; [18] 99% | [11]; at 50.0 µM 89% | [11]; at 100.0 µM 99% | [12]; at 33.0 µM 99% | [12]; at 100.0 µM 99% | [13]; at 33.0 µM 98% | [13]; at 100.0 µM 99% | [14]; [18] 99% | [14]; at 50.0 µM 89.8% | [15]; at 33.0 µM 95% | [15]; at 100.0 µM 99%
inactive: [1]; at 1.2 µM -5% | [1]; at 3.7 µM -10% | [1]; at 11.0 µM 17% | [2]; at 1.2 µM -1% | [2]; at 3.7 µM 2% | [2]; at 11.0 µM 30% | [3]; at 1.2 µM -9% | [3]; at 3.7 µM -8% | [3]; at 11.0 µM 14% | [3]; at 33.0 µM 10% | [3]; at 100.0 µM 9% | [4]; at 1.2 µM 0% | [4]; at 3.7 µM -5% | [4]; at 11.0 µM 21% | [5]; at 1.2 µM -19% | [5]; at 3.7 µM -25% | [5]; [17] 7% | [5]; at 11.0 µM 9% | [6]; at 1.2 µM -5% | [6]; at 3.7 µM -4% | [6]; at 11.0 µM 1% | [7]; at 1.2 µM 0% | [7]; at 3.7 µM -5% | [7]; at 11.0 µM 44% | [8]; [17] 23% | [9]; at 1.2 µM -7% | [9]; at 3.7 µM -15% | [9]; at 11.0 µM 27% | [10]; [17] 61% | [11]; at 1.2 µM -8% | [11]; at 3.7 µM -7% | [11]; at 11.0 µM 5% | [12]; at 1.2 µM 9% | [12]; at 3.7 µM 14% | [12]; at 11.0 µM 52% | [13]; at 1.2 µM -7% | [13]; at 3.7 µM -9% | [13]; at 11.0 µM 26% | [14]; [17] 38% | [15]; at 1.2 µM -7% | [15]; at 3.7 µM -8% | [15]; at 11.0 µM -2%

C[C@@](O)(/C=C/[C@H]1CC=CC(=O)O1)[C@@H](C[C@@H](O)\C=C/C=C\C=C\CO)OP(=O)(O)O
active: [1]; at 100.0 µM 90% | [2]; at 100.0 µM 81% | [4]; at 100.0 µM 86% | [5]; at 100.0 µM 92% | [6]; at 100.0 µM 84% | [7]; at 100.0 µM 94% | [8]; at 50.0 µM 73% | [9]; at 100.0 µM 82% | [11]; at 33.0 µM 86% | [11]; [18] 91% | [11]; at 50.0 µM 86.1% | [11]; at 100.0 µM 93% | [16]; at 100.0 µM 88% | [13]; at 100.0 µM 90% | [15]; at 100.0 µM 84%
inactive: [1]; at 1.2 µM 26% | [1]; at 3.7 µM 22% | [1]; at 11.0 µM 37% | [1]; at 33.0 µM 66% | [2]; at 1.2 µM 18% | [2]; at 3.7 µM 13% | [2]; at 11.0 µM 15% | [2]; at 33.0 µM 35% | [3]; at 1.2 µM 18% | [3]; at 3.7 µM 15% | [3]; at 11.0 µM 17% | [3]; at 33.0 µM 25% | [3]; at 100.0 µM 33% | [4]; at 1.2 µM 33% | [4]; at 3.7 µM 28% | [4]; at 11.0 µM 33% | [4]; at 33.0 µM 51% | [5]; at 1.2 µM 27% | [5]; at 3.7 µM 30% | [5]; [17] 1% | [5]; at 11.0 µM 41% | [5]; at 33.0 µM 62% | [5]; [18] 53% | [5]; at 50.0 µM 67.2% | [6]; at 1.2 µM 9% | [6]; at 3.7 µM 22% | [6]; [17] -2% | [6]; at 11.0 µM 25% | [6]; at 33.0 µM 46% | [6]; [18] 34% | [6]; at 50.0 µM 50.6% | [7]; at 1.2 µM 9% | [7]; at 3.7 µM 13% | [7]; at 11.0 µM 11% | [7]; at 33.0 µM 50% | [8]; [17] 17% | [8]; [18] 60% | [9]; at 1.2 µM 46% | [9]; at 3.7 µM 26% | [9]; at 11.0 µM 25% | [9]; at 33.0 µM 54% | [10]; [17] 5% | [10]; [18] 17% | [10]; at 50.0 µM 42.6% | [11]; at 1.2 µM 29% | [11]; at 3.7 µM 45% | [11]; [17] 34% | [11]; at 11.0 µM 63% | [16]; at 1.2 µM 21% | [16]; at 3.7 µM 20% | [16]; at 11.0 µM 34% | [16]; at 33.0 µM 61% | [13]; at 1.2 µM 33% | [13]; at 3.7 µM 32% | [13]; at 11.0 µM 42% | [13]; at 33.0 µM 59% | [14]; [17] -2% | [14]; [18] 48% | [14]; at 50.0 µM 19.3% | [15]; at 1.2 µM 40% | [15]; at 3.7 µM 34% | [15]; at 11.0 µM 41% | [15]; at 33.0 µM 54%
